The values below come from PubChem BioAssay AID2570 (National Center for Advancing Translational Sciences (NCATS), 2010).

The target of this assay is Vasopressin V1b receptor (Homo sapiens) (UniProt P47901). Put plainly: Counterscreen Concentration-Response Assay for Antagonists of the Neuropeptide S Receptor: Vasopressin Receptor Calcium Signal Transduction. The following applies: CHO-AVPR1B, vasopressin-stimulated calcium fluorescence, FDSS. The method, boiled down: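 CHO cells stably expressing human AVPR1B, calcium-dye loaded, were given compound, then stimulated with 60 nM vasopressin in HBSS/0.1% BSA. Peak kinetic fluorescence was normalized to DMSO and no-signal controls; AC50 from Hill fits.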

Inconclusive results are not listed. A number with no mark means an inactive call. Calls follow the shape of the dose curve; as a rule, active = well fitted curve in the direction sought with a large enough effect; inconclusive = small, poorly fitted or top-dose-only effect, or another doubt; inactive = no such curve, though single readings can be large or run the other way.

Chain of Vasopressin V1b receptor (Homo sapiens) (P47901 whole entry, looked up): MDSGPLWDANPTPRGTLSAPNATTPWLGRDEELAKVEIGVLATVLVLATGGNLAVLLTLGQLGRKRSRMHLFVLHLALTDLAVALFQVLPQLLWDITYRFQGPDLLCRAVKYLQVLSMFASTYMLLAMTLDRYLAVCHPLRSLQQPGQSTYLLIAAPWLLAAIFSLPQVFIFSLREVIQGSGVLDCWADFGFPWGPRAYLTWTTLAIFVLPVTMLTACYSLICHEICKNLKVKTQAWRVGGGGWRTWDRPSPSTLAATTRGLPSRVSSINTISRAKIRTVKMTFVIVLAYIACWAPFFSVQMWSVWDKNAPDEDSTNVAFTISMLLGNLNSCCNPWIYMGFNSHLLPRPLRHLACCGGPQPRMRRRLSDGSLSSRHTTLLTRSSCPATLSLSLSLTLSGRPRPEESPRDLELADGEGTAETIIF

For the compound `COc1cccc(C2C(C#N)=C(NC(=O)CCc3ccccc3)Oc3ccc4ccccc4c32)c1` (stereo unspecified), the max response is 10.7%.
